By AC50 is commonly meant the concentration giving half of the maximal activity seen.

Holding throughout (conditions): mRNA level, 48 h; actives raise or lower the signal
Read-out in assay [1]: JUN Transcription Factor, JUN (gene 3725)
Nature of the assay: LTEA_HepaRG_JUN: Life Technologies and Expression Analysis (LTEA) Assay for JUN Transcription Factor using HepaRG (AID 2283513). In outline: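 Read-out is JUN transcript level by TaqMan qRT-PCR, normalized to ACTB, GAPDH and POLR2A, after 48 h chemical treatment of HepaRG cells. Concentration-response spanned eight half-log points up to 100 uM in 0.5% DMSO.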

Read-out in assay [2]: Lipase C (LIPC), LIPC (gene 3990)
The experiment in a line: LTEA_HepaRG_LIPC: Life Technologies and Expression Analysis (LTEA) Assay for Lipase C (LIPC) using HepaRG (AID 2283514). In outline:
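HepaRG, 48 h exposure, 8-pt half-log series from 100 uM in 0.5% DMSO, duplicates. Readout: LIPC mRNA by Fluidigm qRT-PCR, housekeeping-normalized (ACTB/GAPDH/POLR2A). Gain or loss fitted bidirectionally against DMSO baseline.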

Read-out in assay [3]: MicroRNA 122 (MIR122), gene 406906
The experiment in a line: LTEA_HepaRG_MIR122: Life Technologies and Expression Analysis (LTEA) Assay for MicroRNA 122 (MIR122) using HepaRG (AID 2283516). Also: the transcript read is the microRNA miR-122. In outline:
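Human liver HepaRG cultures receive test chemicals for 48 h at eight half-log concentrations from 100 uM. Expression is quantified by qRT-PCR with ACTB/GAPDH/POLR2A normalization and fitted bidirectionally against 0.5% DMSO.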

Read-out in another assay: MYC, MYC (gene 4609)
The experiment in a line: LTEA_HepaRG_MYC: Life Technologies and Expression Analysis (LTEA) Assay for MYC using HepaRG (AID 2283518). In outline:
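Expression changes were scored by TaqMan qRT-PCR with ACTB, GAPDH and POLR2A normalization. Cultures in serum-free induction medium received duplicate 8-point concentration series, highest 100 uM, for 48 h; DMSO (0.5%) served as baseline.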

Read-out in assay [4]: matrix metalloproteinase-3 (MMP3), MMP3 (gene 4314)
Nature of the assay: LTEA_HepaRG_MMP3: Life Technologies and Expression Analysis (LTEA) Assay for matrix metalloproteinase-3 (MMP3) using HepaRG (AID 2283519). The method, boiled down:
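qRT-PCR read-out of MMP3 mRNA (normalised to three housekeeping genes) in HepaRG liver cells after 48 h chemical exposure; 8-point half-log series, top 100 uM, 0.5% DMSO vehicle. Bidirectional curve fitting against DMSO baseline.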

Read-out in assay [5]: Paternally Expressed 10 (PEG10), PEG10 (gene 23089)
Nature of the assay: LTEA_HepaRG_PEG10: Life Technologies and Expression Analysis (LTEA) Assay for Paternally Expressed 10 (PEG10) using HepaRG (AID 2283520).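 As to AC50: differentiated HepaRG human liver cells in serum-free induction medium with 0.5% DMSO; PEG10 transcript by qRT-PCR normalised to ACTB GAPDH and POLR2A.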 The method, boiled down: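 Human HepaRG cultures are dosed for 48 h across an eight-point half-log series starting at 100 uM, with 0.5% DMSO as vehicle and baseline. Gain or loss of PEG10 transcript is measured by qRT-PCR and fitted in both directions.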

Read-out in assay [6]: Nuclear factor NF-kappa-B p105 subunit (Homo sapiens) (UniProt P19838)
Nature of the assay: LTEA_HepaRG_NFKB1: Life Technologies and Expression Analysis (LTEA) Assay for Nuclear Factor Kappa B Subunit 1 (NFKB1) using HepaRG (AID 2283521).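 Also: differentiated human HepaRG liver cells in serum-free induction medium.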 In outline:
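NFKB1 transcript was measured by TaqMan qRT-PCR on Fluidigm arrays, normalised to three housekeeping genes and fitted in both directions against 0.5% DMSO. HepaRG cells were dosed in duplicate for 48 h in serum-free induction medium, eight half-log steps from 100 uM.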

Read-out in assay [7]: Protein phosphatase 2A (PPP2R4), PTPA (gene 5524)
The experiment in a line: LTEA_HepaRG_PPP2R4: Life Technologies and Expression Analysis (LTEA) Assay for Protein phosphatase 2A (PPP2R4) using HepaRG (AID 2283522). The method, boiled down:
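Cells were plated, cultured 48 h, switched to serum-free induction medium, then dosed for 48 h (8 points, max 100 uM, 0.5% DMSO). RNA was isolated and PPP2R4 expression measured by TaqMan qRT-PCR.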

Read-out in assay [8]: Pyruvate Dehydrogenase Kinase 4 (PDK4), PDK4 (gene 5166)
The experiment in a line: LTEA_HepaRG_PDK4: Life Technologies and Expression Analysis (LTEA) Assay for Pyruvate Dehydrogenase Kinase 4 (PDK4) using HepaRG (AID 2283525). In outline:
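HepaRG (human liver line), 48 h chemical exposure, 8-pt half-log CRC top 100 uM, 0.5% DMSO vehicle, duplicates. Readout: TaqMan qRT-PCR of PDK4 mRNA, housekeeping-normalized; gain/loss fit relative to DMSO baseline.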

Read-out in assay [9]: NAD(P)H dehydrogenase [quinone] 1 (NQO1), NQO1 (gene 1728)
The experiment in a line: LTEA_HepaRG_NQO1: Life Technologies and Expression Analysis (LTEA) Assay for NAD(P)H dehydrogenase [quinone] 1 (NQO1) using HepaRG (AID 2283526). The method, boiled down:
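Transcript induction or suppression is quantified by qRT-PCR in human HepaRG liver cells dosed for 48 hours. Eight half-log concentrations topping at 100 uM are used, with 0.5% DMSO as vehicle and baseline.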

Read-out in assay [10]: Nuclear factor erythroid 2-related factor 2 (Homo sapiens) (UniProt Q16236)
Nature of the assay: LTEA_HepaRG_NFE2L2: Life Technologies and Expression Analysis (LTEA) Assay for Nuclear factor erythroid 2-related factor 2 (NFE2L2) Transcription Factor using HepaRG (AID 2283527). The method, boiled down:
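HepaRG, 48 h dosing, 8-pt half-log series from 100 uM in 0.5% DMSO, duplicates. Read-out: NFE2L2 mRNA by qRT-PCR (ACTB/GAPDH/POLR2A normalization). Bidirectional curve fit vs DMSO baseline.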

Read-out in assay [11]: succinate dehydrogenase complex iron sulfur subunit B (SDHB), SDHB (gene 6390)
The experiment in a line: LTEA_HepaRG_SDHB: Life Technologies and Expression Analysis (LTEA) Assay for succinate dehydrogenase complex iron sulfur subunit B (SDHB) using HepaRG (AID 2283528). The method, boiled down:
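SDHB transcript level read by TaqMan qRT-PCR, housekeeping-normalised (ACTB, GAPDH, POLR2A), after 48 h chemical treatment of plated HepaRG cells; eight concentrations top 100 uM, half-log steps, 0.5% DMSO, duplicates; fitted both directions against DMSO.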

Read-out in assay [12]: Signal transducer and activator of transcription 3 (Homo sapiens) (UniProt P40763)
The experiment in a line: LTEA_HepaRG_STAT3: Life Technologies and Expression Analysis (LTEA) Assay for Signal transducer and activator of transcription (STAT3) using HepaRG (AID 2283529). In outline: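 HepaRG, 48 h exposure, 8-pt half-log series (top 100 uM), 0.5% DMSO vehicle, duplicates. Readout: STAT3 transcript by Fluidigm qRT-PCR, housekeeping-normalized; bidirectional fit vs DMSO baseline.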

Read-out in assay [13]: solute carrier (SLCO1B1), SLCO1B1 (gene 10599)
Nature of the assay: LTEA_HepaRG_SLCO1B1: Life Technologies and Expression Analysis (LTEA) Assay for solute carrier (SLCO1B1) using HepaRG (AID 2283530). In outline: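 Human HepaRG cultures treated for 48 h with an eight-concentration half-log series topping at 100 uM; SLCO1B1 measured by qRT-PCR and fitted bidirectionally relative to DMSO.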

Read-out in assay [14]: sulfotransferase 2A1 (SULT2A1), SULT2A1 (gene 6822)
Nature of the assay: LTEA_HepaRG_SULT2A1: Life Technologies and Expression Analysis (LTEA) Assay for sulfotransferase 2A1 (SULT2A1) using HepaRG (AID 2283531). The method, boiled down:
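Gene-expression endpoint in a human liver cell line: SULT2A1 mRNA change after 48 h chemical treatment, curves fitted in both directions relative to 0.5% DMSO vehicle. Concentrations spanned eight half-log steps from 100 uM.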

Read-out in assay [15]: Transforming Growth Factor (TGFA), TGFA (gene 7039)
Nature of the assay: LTEA_HepaRG_TGFA: Life Technologies and Expression Analysis (LTEA) Assay for Transforming Growth Factor (TGFA) using HepaRG (AID 2283532). The method, boiled down:
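qRT-PCR read-out of TGFA transcript, normalized to three housekeeping genes, fitted bidirectionally against 0.5% DMSO baseline. Human HepaRG cultures received chemicals for 48 h at eight half-log concentrations, top 100 uM.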

Read-out in assay [16]: matrix metalloproteinase-10 (MMP10), MMP10 (gene 4319)
Nature of the assay: LTEA_HepaRG_MMP10: Life Technologies and Expression Analysis (LTEA) Assay for matrix metalloproteinase-10 (MMP10) using HepaRG (AID 2283517). In outline: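 Transcript levels come from Fluidigm qRT-PCR normalized to three housekeeping genes, with curves fitted bidirectionally against 0.5% DMSO. Human HepaRG cells were dosed for 48 hours at concentrations up to 100 uM.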

Read-out in assay [17]: Phosphatase and tensin (PTEN), PTEN (gene 5728)
The experiment in a line: LTEA_HepaRG_PTEN: Life Technologies and Expression Analysis (LTEA) Assay for Phosphatase and tensin (PTEN) using HepaRG (AID 2283523). In outline: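 HepaRG, 48 h exposure, 8-pt half-log series from 100 uM top, 0.5% DMSO vehicle, duplicates. Readout: Fluidigm qRT-PCR of PTEN transcript; housekeeping normalization (ACTB, GAPDH, POLR2A). Gain or loss fitted relative to DMSO baseline.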

Read-out in assay [18]: solute carrier (SLC22A1), SLC22A1 (gene 6580)
Nature of the assay: LTEA_HepaRG_SLC22A1: Life Technologies and Expression Analysis (LTEA) Assay for solute carrier (SLC22A1) using HepaRG (AID 2283524).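 As to AC50: differentiated human HepaRG liver cells in serum-free induction medium.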 In outline:
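qRT-PCR readout (TaqMan, Fluidigm arrays) of SLC22A1 transcript, normalized to three housekeeping genes; bidirectional curve fit relative to 0.5% DMSO vehicle. Differentiated human HepaRG cells, 48 h chemical exposure, top concentration 100 uM, half-log steps, eight points.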

Each structure is given as a SMILES string. Active and inactive are the calls of the source. The calls were made as follows: active = hit-call score of the fitted dose curve at least 0.9, where 1 is the maximum; inactive = score below 0.9.

Chain of Nuclear factor erythroid 2-related factor 2 (Homo sapiens) (Q16236 whole entry, looked up): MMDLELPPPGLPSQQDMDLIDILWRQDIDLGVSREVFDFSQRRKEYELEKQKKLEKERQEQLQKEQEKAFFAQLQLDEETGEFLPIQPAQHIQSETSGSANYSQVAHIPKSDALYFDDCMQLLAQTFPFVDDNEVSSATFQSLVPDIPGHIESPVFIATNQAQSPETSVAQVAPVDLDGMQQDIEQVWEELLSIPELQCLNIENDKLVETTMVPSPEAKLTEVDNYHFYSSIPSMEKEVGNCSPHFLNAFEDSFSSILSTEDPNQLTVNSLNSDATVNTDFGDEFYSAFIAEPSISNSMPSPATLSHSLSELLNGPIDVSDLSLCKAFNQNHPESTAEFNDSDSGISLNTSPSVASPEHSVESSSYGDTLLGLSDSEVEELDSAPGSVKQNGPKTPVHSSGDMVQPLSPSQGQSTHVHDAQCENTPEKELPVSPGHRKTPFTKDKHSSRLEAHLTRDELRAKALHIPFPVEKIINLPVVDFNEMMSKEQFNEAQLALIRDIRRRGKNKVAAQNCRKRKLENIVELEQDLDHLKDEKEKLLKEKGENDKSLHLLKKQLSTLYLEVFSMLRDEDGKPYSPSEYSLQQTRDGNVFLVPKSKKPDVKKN
Chain of Signal transducer and activator of transcription 3 (Homo sapiens) (P40763 whole entry, looked up): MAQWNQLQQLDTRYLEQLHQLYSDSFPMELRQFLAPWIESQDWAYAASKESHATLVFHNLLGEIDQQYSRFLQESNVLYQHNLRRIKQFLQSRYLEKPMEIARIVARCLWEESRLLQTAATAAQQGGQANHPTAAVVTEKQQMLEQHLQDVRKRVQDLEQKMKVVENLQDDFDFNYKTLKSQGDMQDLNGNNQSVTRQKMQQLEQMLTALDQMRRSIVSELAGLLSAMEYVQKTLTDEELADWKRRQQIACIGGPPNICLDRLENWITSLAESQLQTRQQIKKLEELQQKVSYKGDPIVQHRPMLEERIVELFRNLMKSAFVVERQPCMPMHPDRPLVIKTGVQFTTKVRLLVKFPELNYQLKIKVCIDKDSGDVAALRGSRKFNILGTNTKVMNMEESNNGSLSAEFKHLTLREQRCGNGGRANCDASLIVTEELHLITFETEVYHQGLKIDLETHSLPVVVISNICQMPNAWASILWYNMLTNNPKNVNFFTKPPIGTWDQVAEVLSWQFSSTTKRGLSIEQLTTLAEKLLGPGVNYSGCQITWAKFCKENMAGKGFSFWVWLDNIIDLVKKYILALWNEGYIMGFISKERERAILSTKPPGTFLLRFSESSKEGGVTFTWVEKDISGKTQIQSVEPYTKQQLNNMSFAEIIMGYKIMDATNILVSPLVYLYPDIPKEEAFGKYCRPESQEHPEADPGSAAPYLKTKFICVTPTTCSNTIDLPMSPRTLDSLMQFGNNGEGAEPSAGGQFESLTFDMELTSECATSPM
Chain of Nuclear factor NF-kappa-B p105 subunit (Homo sapiens) (P19838 whole entry, looked up): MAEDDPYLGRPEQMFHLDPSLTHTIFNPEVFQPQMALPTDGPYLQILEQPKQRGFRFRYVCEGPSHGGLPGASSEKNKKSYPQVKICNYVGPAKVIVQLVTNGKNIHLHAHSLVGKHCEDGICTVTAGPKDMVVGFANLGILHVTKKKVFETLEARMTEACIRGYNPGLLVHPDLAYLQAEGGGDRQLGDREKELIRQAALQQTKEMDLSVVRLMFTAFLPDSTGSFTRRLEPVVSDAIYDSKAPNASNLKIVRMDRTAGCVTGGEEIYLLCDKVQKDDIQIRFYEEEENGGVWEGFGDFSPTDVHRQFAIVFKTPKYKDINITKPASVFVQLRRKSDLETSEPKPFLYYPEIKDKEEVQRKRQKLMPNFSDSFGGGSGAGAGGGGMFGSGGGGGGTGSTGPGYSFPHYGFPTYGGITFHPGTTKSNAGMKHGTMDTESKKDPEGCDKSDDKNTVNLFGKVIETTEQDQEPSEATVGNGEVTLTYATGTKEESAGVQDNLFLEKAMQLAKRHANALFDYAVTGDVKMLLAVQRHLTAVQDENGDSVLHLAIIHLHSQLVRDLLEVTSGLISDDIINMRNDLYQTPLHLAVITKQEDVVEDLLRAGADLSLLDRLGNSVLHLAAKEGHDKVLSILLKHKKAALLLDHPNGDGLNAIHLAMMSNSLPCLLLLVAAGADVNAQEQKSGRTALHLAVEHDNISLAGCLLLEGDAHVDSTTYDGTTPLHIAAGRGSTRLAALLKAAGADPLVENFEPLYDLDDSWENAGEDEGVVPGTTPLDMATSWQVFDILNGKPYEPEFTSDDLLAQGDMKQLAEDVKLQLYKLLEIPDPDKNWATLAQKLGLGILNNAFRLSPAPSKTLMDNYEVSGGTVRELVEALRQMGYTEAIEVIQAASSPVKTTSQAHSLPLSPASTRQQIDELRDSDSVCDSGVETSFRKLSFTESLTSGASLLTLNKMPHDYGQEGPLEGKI

In the case of `CCCCOC(=O)c1ccccc1C(=O)OCc1ccccc1`, the outcome in [1] was “inactive”; in assay [2], “inactive”; in assay [3], “inactive”; with MYC, MYC (gene 4609), “inactive”; in [4] it was “inactive”; in assay [5] it was “inactive”. Moreover, the molecule was classed as inactive in assay [6], in assay [8], in assay [9], in assay [10], in assay [11] and in assay [12]. For the same molecule, the outcome in assay [13], in assay [14] and in [15] was inactive. Further, the AC50 in assay [7] was 0.349 µM (active).

For the molecule `N#CC(Br)Br`, the outcome in assay [1] was “inactive”; in assay [2], “inactive”; in assay [16], “inactive”; with MYC, MYC (gene 4609), “inactive”; in [4], “inactive”; in assay [5], “inactive”. Moreover, the molecule was called inactive in assay [6], in assay [7], in assay [17], in assay [18], in assay [8] and in [9]. Further, the molecule was called inactive in [10], in assay [11], in assay [12], in assay [13] and in assay [15].

For `C[C@]12C=CC3=C4CCC(=O)C=C4CC[C@H]3[C@@H]1CC[C@@H]2O`, the outcome in assay [1] is “inactive”; in the assay with MYC, MYC (gene 4609), “inactive”; in assay [4], “inactive”; in assay [6] it was “inactive”; in assay [7], “inactive”; in [17], “inactive”. For the same molecule, the result in [8], in assay [9], in assay [10], in [11], in assay [12] and in assay [15] was inactive. In addition, the concentration at half-maximal activity (AC50) in [3] is 69.6 µM (active); in assay [5], 0.805 µM (active); in assay [18], 41 µM (active); in assay [14], 81.8 µM (active).

As for `O=C(Nc1ccccc1)c1ccccc1I`, the molecule was called inactive in assay [1], in [4], in [6], in assay [7], in assay [17] and in assay [9]. Besides, the molecule was classed as inactive in assay [11], in assay [12], in assay [13], in assay [14] and in assay [15]. In addition, the AC50 in [2] was 50 µM (active); in assay [3] it was 50 µM (active); with MYC, MYC (gene 4609), 41.6 µM (active); in assay [5], 31.2 µM (active); in assay [8], 9.92 µM (active); in assay [10], 77.6 µM (active).

The values are drawn from PubChem BioAssay (EPA / NIEHS).
